# Assay results reported in paper PMC7862700, “An all-to-all approach to the identification of sequence-specific readers for epigenetic DNA modifications on cytosine”.
# Experiments:
# Test in all cases: DAPPL (digital affinity profiling via proximity ligation, sequencing); 10 mM Tris-HCl pH 7.5, 50 mM NaCl, 1 mM DTT, 4% glycerol, room temperature, 30 min; GST-TFs on glutathione beads, 16-mer random dsDNA library, 0.1% formaldehyde crosslink after washing; high values mean tight binding
# ELK1 = molecular target: T1, ELK1 (Homo sapiens, UniProt P19419 1-428); conditions: protein: recombinant; tags: N-terminal GST; dsDNA, one strand shown
# T1 sequence: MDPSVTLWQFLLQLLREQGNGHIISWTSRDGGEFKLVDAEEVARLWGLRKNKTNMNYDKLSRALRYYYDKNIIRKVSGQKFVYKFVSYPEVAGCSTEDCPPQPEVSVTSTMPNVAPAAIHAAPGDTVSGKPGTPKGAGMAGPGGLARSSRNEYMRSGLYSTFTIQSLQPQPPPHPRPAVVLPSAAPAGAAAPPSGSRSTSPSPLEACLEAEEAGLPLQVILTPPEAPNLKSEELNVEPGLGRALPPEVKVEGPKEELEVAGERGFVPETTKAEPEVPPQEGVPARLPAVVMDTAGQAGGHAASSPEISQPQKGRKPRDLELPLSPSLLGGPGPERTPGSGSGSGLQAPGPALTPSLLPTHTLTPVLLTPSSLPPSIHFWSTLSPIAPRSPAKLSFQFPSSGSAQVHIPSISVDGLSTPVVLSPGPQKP
# Summary of the method: (§1)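 Yeast served to express human transcription factors as GST fusions, which were then captured on glutathione beads and labelled with DNA barcodes. Pooled with a tag-only sample, they were incubated with 200 nmole of a 16-mer random double-stranded DNA library for 30 min at room temperature in Tris/NaCl/DTT/glycerol buffer, washed, crosslinked with 0.1% formaldehyde, ligated by proximity, amplified by PCR and sequenced. Dividing each hexamer's read frequency for a factor by its frequency for the tag-only sample gives the binding signal.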
# ERG = molecular target: T2, ERG (Homo sapiens, UniProt P11308 1-479); conditions: protein: recombinant; tags: N-terminal GST; dsDNA, one strand shown
# T2 sequence: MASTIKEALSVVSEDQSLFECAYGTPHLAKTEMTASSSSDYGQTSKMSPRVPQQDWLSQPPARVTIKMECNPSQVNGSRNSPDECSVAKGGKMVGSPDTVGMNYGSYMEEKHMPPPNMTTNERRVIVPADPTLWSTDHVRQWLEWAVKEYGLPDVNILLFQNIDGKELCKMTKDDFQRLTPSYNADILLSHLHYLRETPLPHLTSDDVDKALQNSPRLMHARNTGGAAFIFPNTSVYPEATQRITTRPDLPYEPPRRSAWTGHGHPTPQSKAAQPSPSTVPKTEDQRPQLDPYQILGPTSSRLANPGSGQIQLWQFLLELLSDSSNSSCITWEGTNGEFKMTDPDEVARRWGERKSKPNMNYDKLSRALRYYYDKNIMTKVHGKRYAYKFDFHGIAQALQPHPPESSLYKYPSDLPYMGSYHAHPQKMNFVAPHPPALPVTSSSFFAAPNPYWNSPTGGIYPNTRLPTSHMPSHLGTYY
# Summary of the method: as §1
# EHF = molecular target: T3, EHF (Homo sapiens, UniProt Q9NZC4 1-300); conditions: protein: recombinant; tags: N-terminal GST; dsDNA, one strand shown
# T3 sequence: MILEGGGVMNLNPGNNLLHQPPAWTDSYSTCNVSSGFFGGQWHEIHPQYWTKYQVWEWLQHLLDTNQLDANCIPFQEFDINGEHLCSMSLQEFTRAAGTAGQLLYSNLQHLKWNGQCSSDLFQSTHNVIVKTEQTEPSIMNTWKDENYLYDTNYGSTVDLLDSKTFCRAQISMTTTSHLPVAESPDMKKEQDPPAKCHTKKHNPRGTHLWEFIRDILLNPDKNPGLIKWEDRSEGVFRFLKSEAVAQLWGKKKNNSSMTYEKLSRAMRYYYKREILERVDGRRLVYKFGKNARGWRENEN
# Summary of the method: as §1
# SPI1 = SPI1 (Homo sapiens, UniProt P17947 1-270); conditions: protein: recombinant; tags: N-terminal GST; dsDNA, one strand shown
# Summary of the method: as §1
# ELK3 = molecular target: T4, ELK3 (Homo sapiens, UniProt P41970 1-407); conditions: protein: recombinant; tags: N-terminal GST; dsDNA, one strand shown
# T4 sequence: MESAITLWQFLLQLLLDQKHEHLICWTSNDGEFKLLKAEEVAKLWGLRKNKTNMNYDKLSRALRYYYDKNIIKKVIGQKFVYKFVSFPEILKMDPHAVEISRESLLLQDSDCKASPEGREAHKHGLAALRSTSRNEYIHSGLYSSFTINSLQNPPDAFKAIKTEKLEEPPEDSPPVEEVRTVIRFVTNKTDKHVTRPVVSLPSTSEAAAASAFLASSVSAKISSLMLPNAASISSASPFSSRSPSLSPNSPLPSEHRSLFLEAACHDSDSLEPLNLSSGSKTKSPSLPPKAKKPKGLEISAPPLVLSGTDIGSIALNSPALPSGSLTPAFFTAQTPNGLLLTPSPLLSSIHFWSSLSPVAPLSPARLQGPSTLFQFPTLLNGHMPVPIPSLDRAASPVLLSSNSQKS
# Summary of the method: as §1
# HSF1 = HSF1 (Homo sapiens, UniProt Q00613 1-529); conditions: protein: recombinant; tags: N-terminal GST; chain copies: 3; dsDNA, one strand shown
# Chain of HSF1 (Q00613 whole entry): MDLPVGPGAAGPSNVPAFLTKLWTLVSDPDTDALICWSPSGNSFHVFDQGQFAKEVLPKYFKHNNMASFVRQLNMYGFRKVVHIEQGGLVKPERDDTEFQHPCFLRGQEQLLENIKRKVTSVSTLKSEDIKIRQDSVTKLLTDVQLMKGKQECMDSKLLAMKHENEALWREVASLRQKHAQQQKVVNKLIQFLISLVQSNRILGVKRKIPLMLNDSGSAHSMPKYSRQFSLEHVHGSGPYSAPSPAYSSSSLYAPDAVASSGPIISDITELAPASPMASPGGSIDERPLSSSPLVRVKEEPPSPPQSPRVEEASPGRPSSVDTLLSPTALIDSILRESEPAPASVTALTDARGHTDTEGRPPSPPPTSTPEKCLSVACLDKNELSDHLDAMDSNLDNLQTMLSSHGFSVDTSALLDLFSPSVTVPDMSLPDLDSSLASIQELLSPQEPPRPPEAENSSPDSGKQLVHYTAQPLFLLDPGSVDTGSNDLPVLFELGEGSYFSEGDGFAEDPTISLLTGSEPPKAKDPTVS
# Summary of the method: as §1
# SPIC = molecular target: T5, SPIC (Homo sapiens, UniProt Q8N5J4 1-248); conditions: protein: recombinant; tags: N-terminal GST; dsDNA, one strand shown
# T5 sequence: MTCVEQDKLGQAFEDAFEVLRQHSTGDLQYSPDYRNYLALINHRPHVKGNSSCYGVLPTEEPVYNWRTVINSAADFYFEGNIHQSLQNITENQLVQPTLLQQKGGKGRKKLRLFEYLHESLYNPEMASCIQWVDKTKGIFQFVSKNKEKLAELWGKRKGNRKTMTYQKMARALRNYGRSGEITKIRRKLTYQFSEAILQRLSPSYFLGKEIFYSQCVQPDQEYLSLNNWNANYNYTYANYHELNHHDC
# Summary of the method: as §1
# ELF4 = ELF4 (Homo sapiens, UniProt Q99607 1-663); conditions: protein: recombinant; tags: N-terminal GST; dsDNA, one strand shown
# Chain of ELF4 (Q99607 whole entry): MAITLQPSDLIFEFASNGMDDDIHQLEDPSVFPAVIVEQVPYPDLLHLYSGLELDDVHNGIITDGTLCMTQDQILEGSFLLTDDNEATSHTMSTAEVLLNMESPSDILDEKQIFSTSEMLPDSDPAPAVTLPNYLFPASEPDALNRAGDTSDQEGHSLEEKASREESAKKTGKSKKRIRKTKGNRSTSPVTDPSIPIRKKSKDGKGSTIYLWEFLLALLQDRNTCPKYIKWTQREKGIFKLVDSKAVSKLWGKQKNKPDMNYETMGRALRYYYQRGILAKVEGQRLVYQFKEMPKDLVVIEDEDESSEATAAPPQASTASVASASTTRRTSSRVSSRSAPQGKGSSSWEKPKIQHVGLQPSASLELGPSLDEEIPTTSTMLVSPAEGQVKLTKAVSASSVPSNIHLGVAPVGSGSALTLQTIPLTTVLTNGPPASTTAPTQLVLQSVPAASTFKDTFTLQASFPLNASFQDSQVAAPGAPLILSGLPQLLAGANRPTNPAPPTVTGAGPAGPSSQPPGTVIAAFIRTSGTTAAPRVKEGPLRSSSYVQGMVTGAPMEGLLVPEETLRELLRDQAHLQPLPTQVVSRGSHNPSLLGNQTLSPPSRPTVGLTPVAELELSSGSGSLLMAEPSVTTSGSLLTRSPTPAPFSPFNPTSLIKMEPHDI
# Summary of the method: as §1
# ETV2 = molecular target: T6, ETV2 (Homo sapiens, UniProt O00321 1-342); conditions: protein: recombinant; tags: N-terminal GST; dsDNA, one strand shown
# T6 sequence: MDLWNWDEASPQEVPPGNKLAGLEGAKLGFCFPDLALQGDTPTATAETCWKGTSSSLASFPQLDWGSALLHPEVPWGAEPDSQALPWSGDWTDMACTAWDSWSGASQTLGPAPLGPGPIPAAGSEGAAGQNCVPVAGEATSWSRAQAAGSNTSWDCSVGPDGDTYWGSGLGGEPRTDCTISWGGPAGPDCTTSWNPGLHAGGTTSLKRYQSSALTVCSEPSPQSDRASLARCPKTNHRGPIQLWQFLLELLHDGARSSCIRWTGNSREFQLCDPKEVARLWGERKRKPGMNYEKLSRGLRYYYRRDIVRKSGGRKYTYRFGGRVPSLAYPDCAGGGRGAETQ
# Summary of the method: as §1
# ELF3 = molecular target: T7, ELF3 (Homo sapiens, UniProt P78545 1-371); conditions: protein: recombinant; tags: N-terminal GST; dsDNA, one strand shown
# T7 sequence: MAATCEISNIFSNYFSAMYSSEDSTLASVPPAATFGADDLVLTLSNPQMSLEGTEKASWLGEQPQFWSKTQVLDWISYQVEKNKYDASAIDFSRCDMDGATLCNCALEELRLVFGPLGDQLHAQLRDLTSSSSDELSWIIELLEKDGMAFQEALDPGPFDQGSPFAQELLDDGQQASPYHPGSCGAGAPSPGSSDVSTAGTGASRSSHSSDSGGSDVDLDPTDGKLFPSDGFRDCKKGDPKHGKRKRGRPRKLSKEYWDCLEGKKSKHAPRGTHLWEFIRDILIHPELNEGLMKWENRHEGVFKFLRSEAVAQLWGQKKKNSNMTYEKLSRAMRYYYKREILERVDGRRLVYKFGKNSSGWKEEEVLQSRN
# Summary of the method: as §1
# CRX = CRX (Homo sapiens, UniProt O43186 1-299); conditions: protein: recombinant; tags: N-terminal GST; dsDNA, one strand shown
# Chain of CRX (O43186 whole entry): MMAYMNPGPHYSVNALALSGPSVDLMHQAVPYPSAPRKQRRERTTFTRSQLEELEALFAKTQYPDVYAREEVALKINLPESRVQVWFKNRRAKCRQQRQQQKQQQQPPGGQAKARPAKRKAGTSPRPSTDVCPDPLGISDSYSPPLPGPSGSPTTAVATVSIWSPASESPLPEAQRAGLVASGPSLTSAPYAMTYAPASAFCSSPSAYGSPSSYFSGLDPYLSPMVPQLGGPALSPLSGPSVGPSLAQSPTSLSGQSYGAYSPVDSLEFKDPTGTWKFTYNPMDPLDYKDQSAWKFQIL
# Summary of the method: as §1
# ETV1 = ETV1 (Homo sapiens, UniProt P50549 1-477); conditions: protein: recombinant; tags: N-terminal GST; dsDNA, one strand shown
# Chain of ETV1 (P50549 whole entry): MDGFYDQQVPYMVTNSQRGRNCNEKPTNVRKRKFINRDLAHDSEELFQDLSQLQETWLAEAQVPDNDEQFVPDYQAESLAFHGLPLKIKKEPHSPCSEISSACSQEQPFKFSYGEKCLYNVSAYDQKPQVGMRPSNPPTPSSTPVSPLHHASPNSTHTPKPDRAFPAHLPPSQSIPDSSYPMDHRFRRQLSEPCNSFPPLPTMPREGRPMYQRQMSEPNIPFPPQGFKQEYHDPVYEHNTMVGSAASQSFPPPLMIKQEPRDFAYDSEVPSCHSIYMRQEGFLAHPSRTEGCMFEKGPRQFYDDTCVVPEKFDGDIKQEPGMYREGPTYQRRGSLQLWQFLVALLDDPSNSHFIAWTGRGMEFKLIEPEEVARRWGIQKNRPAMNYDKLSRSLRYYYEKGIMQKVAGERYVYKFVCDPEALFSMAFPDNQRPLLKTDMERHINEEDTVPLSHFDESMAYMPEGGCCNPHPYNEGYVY
# Summary of the method: as §1
# ETV3L = molecular target: T8, ETV3L (Homo sapiens, UniProt Q6ZN32 1-361); conditions: protein: recombinant; tags: N-terminal GST; dsDNA, one strand shown
# T8 sequence: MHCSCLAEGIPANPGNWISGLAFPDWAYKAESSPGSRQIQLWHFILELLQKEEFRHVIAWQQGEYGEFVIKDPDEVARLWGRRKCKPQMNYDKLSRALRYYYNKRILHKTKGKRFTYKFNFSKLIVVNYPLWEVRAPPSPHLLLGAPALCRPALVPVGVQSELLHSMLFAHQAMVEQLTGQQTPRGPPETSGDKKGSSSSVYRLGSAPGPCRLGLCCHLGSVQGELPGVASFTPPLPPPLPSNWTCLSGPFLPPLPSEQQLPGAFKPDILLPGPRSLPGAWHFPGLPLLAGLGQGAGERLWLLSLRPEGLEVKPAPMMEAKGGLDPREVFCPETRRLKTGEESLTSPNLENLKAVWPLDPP
# Summary of the method: as §1
# SPDEF = molecular target: T9, SPDEF (Homo sapiens, UniProt O95238 1-335); conditions: protein: recombinant; tags: N-terminal GST; dsDNA, one strand shown
# T9 sequence: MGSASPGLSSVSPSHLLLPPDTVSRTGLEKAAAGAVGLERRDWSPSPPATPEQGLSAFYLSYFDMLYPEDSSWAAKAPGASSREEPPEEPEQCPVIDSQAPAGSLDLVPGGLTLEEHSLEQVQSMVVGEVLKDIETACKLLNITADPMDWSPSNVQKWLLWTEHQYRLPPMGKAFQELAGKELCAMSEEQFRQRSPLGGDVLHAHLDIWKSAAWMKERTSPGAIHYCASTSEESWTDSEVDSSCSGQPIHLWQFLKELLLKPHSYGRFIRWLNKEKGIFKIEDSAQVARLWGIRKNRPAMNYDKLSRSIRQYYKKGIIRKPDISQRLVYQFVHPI
# Summary of the method: as §1
sequence,measurement,setting,value
TGGATC,binding signal,ELK1,"1.01 fold enrichment (6-mer frequency, TF over GST control)"
same,binding signal,ERG,"1.02 fold enrichment (6-mer frequency, TF over GST control)"
same,binding signal,EHF,"1 fold enrichment (6-mer frequency, TF over GST control)"
same,binding signal,SPI1,"1.03 fold enrichment (6-mer frequency, TF over GST control)"
same,binding signal,ELK3,"1.09 fold enrichment (6-mer frequency, TF over GST control)"
same,binding signal,HSF1,"1.16 fold enrichment (6-mer frequency, TF over GST control)"
same,binding signal,SPIC,"1.11 fold enrichment (6-mer frequency, TF over GST control)"
same,binding signal,ELF4,"1.02 fold enrichment (6-mer frequency, TF over GST control)"
same,binding signal,ETV2,"1.03 fold enrichment (6-mer frequency, TF over GST control)"
same,binding signal,ELF3,"1.06 fold enrichment (6-mer frequency, TF over GST control)"
same,binding signal,CRX,"1.15 fold enrichment (6-mer frequency, TF over GST control)"
same,binding signal,ETV1,"1.01 fold enrichment (6-mer frequency, TF over GST control)"
same,binding signal,ETV3L,"1.12 fold enrichment (6-mer frequency, TF over GST control)"
same,binding signal,SPDEF,"1.09 fold enrichment (6-mer frequency, TF over GST control)"
AGGAAT,binding signal,HSF1,"1.01 fold enrichment (6-mer frequency, TF over GST control)"
TCCGAG,binding signal,HSF1,"1.03 fold enrichment (6-mer frequency, TF over GST control)"
TGTAGA,binding signal,HSF1,"1.12 fold enrichment (6-mer frequency, TF over GST control)"
same,binding signal,SPIC,"1.1 fold enrichment (6-mer frequency, TF over GST control)"
CGAAGA,binding signal,HSF1,"1.19 fold enrichment (6-mer frequency, TF over GST control)"
